Reference: PubChem BioAssay AID743060 (The Scripps Research Institute Molecular Screening Center, 2013)

Assay: T. brucei methionyl-tRNA synthetase enzyme inhibition – biochemical, radioactivity, round 1, late-stage follow-up (AID 743060)
Details: purified enzyme, radiolabel aminoacylation, scintillation, 2 h; at 10 µM; stronger effect = higher value
`O=C(CN1CCSC1=NCc1ccccc1)c1ccc(Cl)c(Cl)c1` gave an inhibition of 28%.
`O=C(N/C(=C\c1cccnc1)c1nc2ccccc2[nH]1)c1cccc(Br)c1` showed an inhibition of 71.7%.
In the case of `Cc1ccc2[nH]c3nc(SCC(=O)Nc4ccc(C(F)(F)F)cc4)nnc3c2c1`, the inhibition is reported as 15.1%.
Compound `O=C(C(=O)N1CCOCC1)c1cn(CC(=O)N2CCCc3ccccc32)c2ccccc12` has an inhibition of -4.11%.
Compound `O=C(NCc1nc2ccccc2[nH]1)C1=C[C@H](c2csc3ccccc23)C[C@H](OCCCCO)O1` has an inhibition of 97.8%.
Work on `CCO[C@H]1OC(C(=O)NCc2nc3ccccc3[nH]2)=C[C@@H](c2ccc(Br)cc2)[C@@H]1CCCO` yielded an inhibition of 81.6%.
For `CCC(=O)c1cn(CC(=O)Nc2cccc(C(F)(F)F)c2)c2ccccc12`, the inhibition was 4.46%.
`CC(C)(C)[C@H]1C=C(C(=O)NCc2nc3ccccc3[nH]2)O[C@@H](OCc2ccc(CO)cc2)C1` showed an inhibition of 83.8%.
Work on `CC(=O)c1ccc(N2CCN(C(=O)CCCn3c(=O)[nH]c4ccc(Br)cc4c3=O)CC2)cc1` yielded an inhibition of 97%.
Compound `COc1ccc2[nH]c3nc(SCC(=O)Nc4ccc5c(c4)OCO5)nnc3c2c1` has an inhibition of 65.6%.
For `O=C(NCc1nc2ccccc2[nH]1)C1=C[C@@H](c2csc3ccccc23)C[C@@H](OCCCCO)O1`, the inhibition was 89.2%.
With `O=C(CC=NOCc1ccc([N+](=O)[O-])cc1)Nc1ccc(Br)cc1` the inhibition was 84.7%.
Compound `CC(CC(=O)Nc1cccc(Br)c1)=NNC(=O)c1ccc(O)cc1O` has an inhibition of 90.5%.
Compound `Cc1ccc(CNC(=O)CSc2nnc3c(n2)[nH]c2ccc(C)cc23)cc1` has an inhibition of 71.3%.
Compound `CC(=O)c1cn(CC(=O)Nc2cccc(C(F)(F)F)c2)c2ccccc12` has an inhibition of 39.3%.
For `CCN(CC)C(=O)C(=O)c1cn(CC(=O)N2CCCc3ccccc32)c2ccccc12`, the inhibition was -17.2%.
For `Cc1cccc(C(=O)NCCc2nc3ccccc3n2CCOc2ccccc2)c1`, the inhibition was 0.31%.
Compound `CC1Cc2ccccc2N1C(=O)Cn1cc(C(=O)C(=O)N2CCOCC2)c2ccccc21` (centres undefined) has an inhibition of -14.7%.
For `CCN(CC)C(=O)C(=O)c1cn(CC(=O)Nc2cccc(OC)c2)c2ccccc12`, the inhibition was 86.4%.
Work on `CCc1ccc2c(c1)c1nnc(SCC(=O)Nc3ccc4c(c3)OCO4)nc1n2C` yielded an inhibition of -8.11%.
Work on `Cc1cccc2[nH]c(C3CCCN(C(=O)c4cccc5cccnc45)C3)nc12` (centres undefined) yielded an inhibition of -4.34%.
In the case of `Cc1cccc(NC(=O)C2CC(=O)n3c(nc4ccccc43)N2)c1` (centres undefined), the inhibition is reported as 8.95%.
For `CCCCn1c(CCNC(=O)c2ccc(F)cc2)nc2ccccc21`, the inhibition was 2.32%.
For `Cc1ccc(C(=O)NCCc2nc3ccccc3[nH]2)cc1[N+](=O)[O-]`, the inhibition was 86.4%.
`CNC(=S)N(CCc1ccccc1)C1CC(=O)N(c2ccc(Br)cc2)C1=O` (centres undefined) gave an inhibition of 99.7%.
With `CCOC(=O)N1CCC(Nc2c(Nc3ccc(F)cc3)c(=O)c2=O)CC1` the inhibition was 72.7%.
For `O=C(NCCc1nc2ccccc2[nH]1)c1ccc(Cl)c([N+](=O)[O-])c1`, the inhibition was 99.6%.
Compound `O=C(NCc1nc2ccccc2[nH]1)C1=C[C@H](c2ccc(Br)cc2)C[C@H](OCc2ccc(CO)cc2)O1` has an inhibition of 94.6%.
In the case of `O=C(NCc1nc2ccccc2[nH]1)C1=C[C@@H](c2ccc3c(c2)OCO3)C[C@@H](OCCCCO)O1`, the inhibition is reported as 93.7%.
Work on `O=C(Cn1cc(C(=O)C(=O)N2CCCC2)c2ccccc21)Nc1ccccc1` yielded an inhibition of 9.2%.
`CCO[C@@H]1OC(C(=O)NCc2nc3ccccc3[nH]2)=C[C@H](c2ccc(Br)cc2)[C@H]1CCCO` showed an inhibition of 64%.
`CC(=O)c1c[nH]c(C(=O)NCc2cccc(C(F)(F)F)c2)c1` showed an inhibition of 92.7%.
Compound `Cc1ccc(NC(=O)CN(C)C(=O)CCSc2ccc(F)cc2)cc1` has an inhibition of 67.3%.
With `O=C1CC(NCCc2ccccc2)C(=O)N1c1ccc(Br)cc1` (centres undefined) the inhibition was -9%.
